Experimental data from PubChem BioAssay (EPA / NIEHS).
The source made the active and inactive calls. The calls were made as follows: active = hit-call score of the fitted dose curve at least 0.9, where 1 is the maximum; inactive = score below 0.9.

Tests used:
Conditions in all cases: mRNA level, 48 h; actives raise or lower the signal
[1] = read-out: DNA damage-inducible transcript 3 (DDIT3), DDIT3 (gene 1649); experiment: LTEA_HepaRG_DDIT3: Life Technologies and Expression Analysis (LTEA) Assay for DNA damage-inducible transcript 3 (DDIT3) using HepaRG (AID 2283488)
Method in brief: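 HepaRG plated 48 h, switched to serum-free induction medium, dosed 48 h (100 uM top, half-log, 8 pts, 0.5% DMSO, n=2); RNA isolated; DDIT3 by qRT-PCR; bidirectional curve fit vs DMSO.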

[2] = read-out: Pro-epidermal growth factor (Homo sapiens) (UniProt P01133); experiment: LTEA_HepaRG_EGF: Life Technologies and Expression Analysis (LTEA) Assay for Epidermal growth factor (EGF) using HepaRG (AID 2283489)
Method in brief: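 HepaRG cells (~100,000/well, 48 h pre-culture) exposed in duplicate for 48 h in serum-free induction medium to 8 half-log concentrations up to 100 uM in 0.5% DMSO. EGF mRNA by qRT-PCR, normalized to ACTB/GAPDH/POLR2A; bidirectional fit versus DMSO.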

[3] = read-out: Early growth response protein 1 (EGR1) transcription factor, EGR1 (gene 1958); experiment: LTEA_HepaRG_EGR1: Life Technologies and Expression Analysis (LTEA) Assay for Early growth response protein 1 (EGR1) transcription factor using HepaRG (AID 2283490)
Method in brief: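 Differentiated human HepaRG cells in serum-free induction medium were exposed in duplicate for 48 h to eight concentrations (top 100 uM, half-log steps) in 0.5% DMSO. EGR1 mRNA was quantified by qRT-PCR, normalized to ACTB, GAPDH and POLR2A, and fitted bidirectionally versus DMSO.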

[4] = read-out: Ezrin (EZR), EZR (gene 7430); experiment: LTEA_HepaRG_EZR: Life Technologies and Expression Analysis (LTEA) Assay for Ezrin (EZR) using HepaRG (AID 2283491)
Method in brief: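 EZR transcript levels came from Fluidigm qRT-PCR and were normalized to three housekeeping genes after 48 h chemical exposure of HepaRG cells. Dosing used an 8-point half-log series with a 100 uM top concentration in 0.5% DMSO, tested in duplicate; both directions were fitted versus vehicle.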

CYP3A5 (gene 1577) = experiment: LTEA_HepaRG_CYP3A5: Life Technologies and Expression Analysis (LTEA) Assay for CYP3A5 using HepaRG (AID 2283493)
Method in brief: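 HepaRG plated 48 h, switched to serum-free induction medium, chemicals added 48 h (max 100 uM, half-log, 0.5% DMSO). RNA isolated; CYP3A5 by TaqMan qRT-PCR. Gain/loss vs DMSO.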

[5] = read-out: Fatty Acid-Binding Protein 1 (FABP1), FABP1 (gene 2168); experiment: LTEA_HepaRG_FABP1: Life Technologies and Expression Analysis (LTEA) Assay for Fatty Acid-Binding Protein 1 (FABP1) using HepaRG (AID 2283494)
Method in brief: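 Differentiated human HepaRG cells were exposed in duplicate for 48 h in serum-free induction medium to 8-point half-log concentration series topping at 100 uM in 0.5% DMSO. FABP1 mRNA measured by TaqMan qRT-PCR, normalized to ACTB/GAPDH/POLR2A; bidirectional fit versus DMSO.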

[6] = read-out: Cytochrome P450 4A22 (Homo sapiens) (UniProt Q5TCH4); experiment: LTEA_HepaRG_CYP4A22: Life Technologies and Expression Analysis (LTEA) Assay for Cytochrome P450 4A22 (CYP4A22) using HepaRG (AID 2283495)
Method in brief: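 Differentiated HepaRG cells in serum-free induction medium exposed 48 h in duplicate to eight half-log concentrations up to 100 uM in 0.5% DMSO. CYP4A22 mRNA quantified by TaqMan qRT-PCR, normalized to ACTB, GAPDH and POLR2A; bidirectional fit versus DMSO.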

[7] = read-out: Cytochrome P450 7A1 (Homo sapiens) (UniProt P22680); experiment: LTEA_HepaRG_CYP7A1: Life Technologies and Expression Analysis (LTEA) Assay for Cytochrome P450 7A1 (CYP7A1) using HepaRG (AID 2283496)
Method in brief: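 HepaRG cells plated 48 h, then switched to serum-free induction medium and exposed in duplicate for 48 h to 8-point half-log series from 100 uM in 0.5% DMSO. CYP7A1 mRNA by qRT-PCR (TaqMan), normalized to ACTB/GAPDH/POLR2A; bidirectional fit versus DMSO.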

[8] = read-out: Glutathione S-Transferase (GSTA2), GSTA2 (gene 2939); experiment: LTEA_HepaRG_GSTA2: Life Technologies and Expression Analysis (LTEA) Assay for Glutathione S-Transferase (GSTA2) using HepaRG (AID 2283497)
Method in brief: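 Human HepaRG cells, plated 48 h, then exposed in serum-free induction medium for 48 h to eight half-log concentrations up to 100 uM in 0.5% DMSO, duplicate. GSTA2 mRNA by qRT-PCR, normalized to ACTB/GAPDH/POLR2A; bidirectional fit versus DMSO.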

[9] = read-out: Glutamate-cysteine ligase catalytic (GCLC), GCLC (gene 2729); experiment: LTEA_HepaRG_GCLC: Life Technologies and Expression Analysis (LTEA) Assay for Glutamate-cysteine ligase catalytic (GCLC) using HepaRG (AID 2283498)
Method in brief: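 Differentiated human HepaRG cells, plated 48 h then switched to serum-free induction medium, were exposed in duplicate for 48 h to 8 half-log concentrations topping at 100 uM in 0.5% DMSO. GCLC mRNA was quantified by qRT-PCR against ACTB, GAPDH and POLR2A.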

[10] = read-out: growth arrest and DNA damage 45 (GADD45G), GADD45G (gene 10912); experiment: LTEA_HepaRG_GADD45G: Life Technologies and Expression Analysis (LTEA) Assay for growth arrest and DNA damage 45 (GADD45G) using HepaRG (AID 2283499)
Method in brief: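 Differentiated human HepaRG cells, 48 h post-plating, exposed 48 h in serum-free induction medium to 8 half-log concentrations (top 100 uM, 0.5% DMSO) in duplicate. GADD45G mRNA measured by Fluidigm TaqMan qRT-PCR, normalized to ACTB, GAPDH, POLR2A; bidirectional fit versus DMSO.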

[11] = read-out: Glutamate-cysteine ligase regulatory (GCLM), GCLM (gene 2730); experiment: LTEA_HepaRG_GCLM: Life Technologies and Expression Analysis (LTEA) Assay for Glutamate-cysteine ligase regulatory (GCLM) using HepaRG (AID 2283500)
Method in brief: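 Cells were plated, cultured 48 h, switched to serum-free induction medium, then dosed in duplicate for 48 h at eight half-log concentrations up to 100 uM. RNA was then profiled by qRT-PCR; gain or loss versus DMSO was fitted.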

[12] = read-out: Glutathione S-transferase M3 (GSTM3), GSTM3 (gene 2947); experiment: LTEA_HepaRG_GSTM3: Life Technologies and Expression Analysis (LTEA) Assay for Glutathione S-transferase M3 (GSTM3) using HepaRG (AID 2283501)
Method in brief: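 Differentiated human HepaRG cells were exposed in duplicate for 48 h in serum-free induction medium, 8 points from 100 uM top in half-log steps, 0.5% DMSO. GSTM3 mRNA was measured by TaqMan qRT-PCR, normalized to ACTB, GAPDH and POLR2A; bidirectional fit versus DMSO.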

[13] = read-out: Heat shock 70 kDa protein 1 (HSPA1A), gene 3303; experiment: LTEA_HepaRG_HSPA1A: Life Technologies and Expression Analysis (LTEA) Assay for Heat shock 70 kDa protein 1 (HSPA1A) using HepaRG (AID 2283502)
Method in brief: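 Readout is HSPA1A transcript level by microfluidic qRT-PCR, normalized to three housekeeping genes and analysed for gain or loss of signal relative to 0.5% DMSO. Human HepaRG cultures received test chemicals for 48 h at up to 100 uM.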

[14] = read-out: 3-Hydroxy-3-Methylglutaryl-CoA Synthase 2 (HMGCS2), HMGCS2 (gene 3158); experiment: LTEA_HepaRG_HMGCS2: Life Technologies and Expression Analysis (LTEA) Assay for 3-Hydroxy-3-Methylglutaryl-CoA Synthase 2 (HMGCS2) using HepaRG (AID 2283504)
Method in brief: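 Human HepaRG cells in serum-free induction medium were exposed in duplicate for 48 h to 8-point half-log series from 100 uM top in 0.5% DMSO. HMGCS2 mRNA measured by TaqMan qRT-PCR, normalised to ACTB, GAPDH, POLR2A; bidirectional fit versus DMSO.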

[15] = read-out: Insulin Like Growth Factor 1 (IGF1), IGF1 (gene 3479); experiment: LTEA_HepaRG_IGF1: Life Technologies and Expression Analysis (LTEA) Assay for Insulin Like Growth Factor 1 (IGF1) using HepaRG (AID 2283506)
Method in brief: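 HepaRG, plated 48 h, then switched to serum-free induction media; test chemical 8-pt half-log from 100 uM (0.5% DMSO), duplicate, 48 h. Lysis in RLT, TaqMan qRT-PCR, norm. ACTB/GAPDH/POLR2A. Bidirectional fit vs DMSO.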

[16] = read-out: Intercellular Adhesion Molecule 1 (ICAM1), ICAM1 (gene 3383); experiment: LTEA_HepaRG_ICAM1: Life Technologies and Expression Analysis (LTEA) Assay for Intercellular Adhesion Molecule 1 (ICAM1) using HepaRG (AID 2283507)
Method in brief: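 Differentiated human HepaRG cells in serum-free induction medium exposed 48 h in duplicate to 8 half-log concentrations (top 100 uM, 0.5% DMSO). ICAM1 mRNA quantified by TaqMan qRT-PCR, normalized to ACTB, GAPDH and POLR2A; bidirectional fitting versus DMSO.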

[17] = read-out: Hypoxia-inducible factor 1-alpha (Homo sapiens) (UniProt Q16665); experiment: LTEA_HepaRG_HIF1A: Life Technologies and Expression Analysis (LTEA) Assay for Hypoxia-inducible factor 1 (HIF1A) Trancription factor using HepaRG (AID 2283503)
Method in brief: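 Differentiated HepaRG cells in serum-free induction medium exposed 48 h, in duplicate, to 8-point half-log series from 100 uM in 0.5% DMSO. HIF1A mRNA measured by TaqMan qRT-PCR, normalized to ACTB/GAPDH/POLR2A, fitted bidirectionally versus DMSO.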

[18] = read-out: Cytochrome P450 3A7 (Homo sapiens) (UniProt P24462); experiment: LTEA_HepaRG_CYP3A7: Life Technologies and Expression Analysis (LTEA) Assay for CYP3A7 using HepaRG (AID 2283492)
Method in brief: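 Differentiated HepaRG cells in serum-free induction medium exposed 48 h in duplicate to 8-point half-log series from 100 uM top in 0.5% DMSO. CYP3A7 mRNA by qRT-PCR, normalized to ACTB/GAPDH/POLR2A, bidirectional fit versus DMSO.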

HGF (gene 3082) = experiment: LTEA_HepaRG_HGF: Life Technologies and Expression Analysis (LTEA) Assay for Hepatocyte Growth Facto (HGF) using HepaRG (AID 2283505)
Method in brief: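 Differentiated HepaRG cells in serum-free induction medium exposed 48 h in duplicate, 8 half-log concentrations from 100 uM in 0.5% DMSO. HGF mRNA by qRT-PCR, normalised to ACTB, GAPDH, POLR2A; bidirectional fitting.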

Sequence of Hypoxia-inducible factor 1-alpha (Homo sapiens) (Q16665 whole entry, looked up): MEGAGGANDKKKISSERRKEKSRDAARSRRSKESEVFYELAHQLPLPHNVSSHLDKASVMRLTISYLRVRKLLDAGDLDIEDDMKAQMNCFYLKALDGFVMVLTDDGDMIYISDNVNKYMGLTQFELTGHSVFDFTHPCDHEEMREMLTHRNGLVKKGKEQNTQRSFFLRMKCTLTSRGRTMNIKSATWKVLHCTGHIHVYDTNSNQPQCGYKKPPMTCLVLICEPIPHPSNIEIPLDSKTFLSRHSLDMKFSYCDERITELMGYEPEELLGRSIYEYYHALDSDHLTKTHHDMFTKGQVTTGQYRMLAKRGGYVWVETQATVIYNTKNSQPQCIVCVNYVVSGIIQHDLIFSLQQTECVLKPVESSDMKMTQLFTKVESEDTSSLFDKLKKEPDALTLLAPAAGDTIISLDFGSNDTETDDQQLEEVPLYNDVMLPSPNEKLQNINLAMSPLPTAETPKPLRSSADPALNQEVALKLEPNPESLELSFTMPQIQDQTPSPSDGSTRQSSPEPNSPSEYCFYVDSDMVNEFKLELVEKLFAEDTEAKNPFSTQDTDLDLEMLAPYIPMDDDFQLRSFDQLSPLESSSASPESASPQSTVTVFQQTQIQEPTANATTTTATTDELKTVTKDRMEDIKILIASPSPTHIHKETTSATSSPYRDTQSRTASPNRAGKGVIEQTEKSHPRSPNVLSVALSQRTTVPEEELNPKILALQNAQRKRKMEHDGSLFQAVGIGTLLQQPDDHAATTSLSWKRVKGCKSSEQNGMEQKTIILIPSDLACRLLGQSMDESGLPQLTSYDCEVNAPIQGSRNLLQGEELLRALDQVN
Sequence of Cytochrome P450 3A7 (Homo sapiens) (P24462 whole entry, looked up): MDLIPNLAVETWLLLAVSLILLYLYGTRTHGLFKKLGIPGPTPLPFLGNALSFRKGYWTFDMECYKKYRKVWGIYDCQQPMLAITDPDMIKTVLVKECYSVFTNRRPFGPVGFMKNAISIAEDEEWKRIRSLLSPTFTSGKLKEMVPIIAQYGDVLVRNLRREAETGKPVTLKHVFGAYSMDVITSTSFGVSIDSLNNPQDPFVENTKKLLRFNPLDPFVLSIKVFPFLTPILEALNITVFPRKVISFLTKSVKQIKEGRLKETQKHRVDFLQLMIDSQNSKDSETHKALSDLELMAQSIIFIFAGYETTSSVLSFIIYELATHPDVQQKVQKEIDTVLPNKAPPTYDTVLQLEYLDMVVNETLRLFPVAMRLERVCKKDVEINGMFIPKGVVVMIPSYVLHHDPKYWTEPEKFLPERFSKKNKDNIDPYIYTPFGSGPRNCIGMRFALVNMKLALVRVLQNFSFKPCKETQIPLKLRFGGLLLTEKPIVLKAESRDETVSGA

Compound: Cc1cccc(Nc2cc(Cl)nc(SCC(=O)O)n2)c1C
- outcome [1]: inactive
- outcome [2]: inactive
- outcome [3]: inactive
- outcome [4]: inactive
- outcome (CYP3A5 (gene 1577)): inactive
- AC50 [5]: 16.7 µM (active)
- AC50 [6]: 16.7 µM (active)
- AC50 [7]: 19.5 µM (active)
- outcome [8]: inactive
- outcome [9]: inactive
- outcome [10]: inactive
- outcome [11]: inactive
- outcome [12]: inactive
- outcome [13]: inactive
- AC50 [14]: 6.99 µM (active)
- outcome [15]: inactive
- outcome [16]: inactive

Compound: Nc1ccccc1N
- outcome [1]: inactive
- outcome [2]: inactive
- AC50 [3]: 30 µM (active)
- outcome [4]: inactive
- AC50 (CYP3A5 (gene 1577)): 51.3 µM (active)
- AC50 [5]: 72.6 µM (active)
- AC50 [6]: 64.6 µM (active)
- AC50 [8]: 74.9 µM (active)
- AC50 [9]: 86.4 µM (active)
- AC50 [10]: 67.7 µM (active)
- outcome [11]: inactive
- outcome [12]: inactive
- AC50 [13]: 50 µM (active)
- outcome [17]: inactive
- AC50 [14]: 74 µM (active)
- AC50 [15]: 66.8 µM (active)
- outcome [16]: inactive

Compound: CC(C)c1ccc(C(=O)N=C(N)N)cc1S(C)(=O)=O
- AC50 [1]: 0.545 µM (active)
- AC50 [2]: 0.69 µM (active)
- outcome [4]: inactive
- AC50 [18]: 0.74 µM (active)
- outcome (CYP3A5 (gene 1577)): inactive
- outcome [5]: inactive
- AC50 [6]: 8.37 µM (active)
- outcome [7]: inactive
- outcome [8]: inactive
- AC50 [9]: 0.336 µM (active)
- outcome [10]: inactive
- AC50 [11]: 0.441 µM (active)
- AC50 [12]: 0.446 µM (active)
- AC50 [13]: 7.39 µM (active)
- outcome [17]: inactive
- outcome [14]: inactive
- AC50 (HGF (gene 3082)): 7.39 µM (active)
- AC50 [15]: 0.362 µM (active)
- AC50 [16]: 0.388 µM (active)
